CYP2C19 inhib – inhibitors of human CYP2C19. P33261. CYP2C19 Supersomes, luciferin-H EGE luminescence, 30 min. inhibition, % at 5 µM. hit rate 21% among 96,000;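 active = CYP2C19 inhibition above a set limit at 5 µM in the primary screen, cut at about 50% in these data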
PostGolgi yeast – growth inhibition of a yeast mutant, post-Golgi transport screen; inhibition, % at 10 µM; post-Golgi transport phenotypic cell assay; hit rate 0.9% among 98,000; AID 739;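 note: yeast cells grown in 1536-well plates; yeast grown about 18 h at 30C before absorbance read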
PostGolgi ctrl – growth of the yeast control strain, post-Golgi counter-screen; AID 738; hit rate 5% among 98,000; inhibition, % at 10 µM; efflux-deficient yeast background strain, growth absorbance A615, 16 h
CYP2C9 inh – blocks human cytochrome P450 2C9; P11712; CYP2C9 Supersomes, luciferin-H conversion, luminescence; inhibition, % at 5 µM; hit rate 20% among 96,000; AID 777;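 active = blocking of liver enzyme CYP2C9 beyond about 50% at 5 µM, limit read from the data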
Target sequence (P11712 whole entry, looked up): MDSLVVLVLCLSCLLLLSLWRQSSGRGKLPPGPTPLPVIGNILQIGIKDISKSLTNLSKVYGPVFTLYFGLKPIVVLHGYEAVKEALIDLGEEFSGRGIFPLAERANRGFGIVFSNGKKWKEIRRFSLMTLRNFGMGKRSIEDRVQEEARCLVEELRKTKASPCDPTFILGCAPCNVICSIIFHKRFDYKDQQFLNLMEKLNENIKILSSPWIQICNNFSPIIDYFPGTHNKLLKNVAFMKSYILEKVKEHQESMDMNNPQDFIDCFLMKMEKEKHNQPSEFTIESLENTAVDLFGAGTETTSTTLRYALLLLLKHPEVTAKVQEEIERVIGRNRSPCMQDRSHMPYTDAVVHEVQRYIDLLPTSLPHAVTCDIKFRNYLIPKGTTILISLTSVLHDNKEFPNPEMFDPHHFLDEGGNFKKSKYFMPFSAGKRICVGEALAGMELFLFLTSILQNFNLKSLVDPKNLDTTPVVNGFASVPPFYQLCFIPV
CYP2C19 act – cytochrome P450 2C19 (human) activation. P33261. recombinant CYP2C19, luciferin-H EGE luminescence; hits give high values; 0 = fully inhibited enzyme, 1 = untreated enzyme. activation factor at 5 µM. 96,000 tested, under 10 active;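 active = activation factor of at least 2 at 5 µM in the primary screen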
CYP2C9 act – increases human cytochrome P450 2C9 activity. P11712. recombinant CYP2C9, luciferin-H conversion, luminescence; hits give high values; factor 1 = untreated enzyme, 0 = blocked. activation factor at 5 µM. hit rate 1.4% among 96,000. AID 1024;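 active = activation factor of 2 or more for CYP2C9 at a 5 µM dose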
Each line names hits and unclear results; the compound was inactive in the other large screens. This is a sample that favours compounds with a hit; in the whole collection about 32% have one here. Cut-off read from the data, not from the text of the source, unless noted: active = inhibition above about 30%; inactive = the rest.

N#Cc1c(-c2ccccc2)ccn(Cc2ccccc2Cl)c1=O	CYP2C19 inhib 54.2
CCSc1nnc(N2C(=O)CC(c3ccsc3)C3=C2CC(C)(C)CC3=O)s1 (stereo unspecified)	none
O=C(CSc1nnc(-c2ccccn2)n1Cc1ccco1)Nc1ccc2c(c1)OCO2	none
CCCn1nnnc1SCC(=O)N1CCCc2ccccc21	CYP2C19 inhib 83
CC1=CCC2C(=O)N(c3ccc(C)c(Br)c3)C(=O)C2C1 (stereo unspecified)	none
c1ccc2nc(-c3nc4ccccc4o3)ccc2c1	CYP2C19 inhib 71
O=C(COc1cccc(NC(=O)c2ccco2)c1)c1ccc(F)cc1	none
O=C(Nc1cc(Oc2ccccc2)cc([N+](=O)[O-])c1)C12CC3CC(C1)CC(n1cnc(Cl)n1)(C3)C2	CYP2C19 inhib 54, CYP2C9 inh 68
Cc1ccc(C(=O)OCC(=O)Nc2sc3c(c2C#N)CCCCC3)cc1NC(=O)c1ccco1	CYP2C19 inhib 60, CYP2C9 inh 92
CCOC(=O)CSC1=C(C#N)C(c2ccco2)C(C(=O)Nc2cccc(C(F)(F)F)c2)=C(C)N1 (stereo unspecified)	CYP2C19 inhib 78, PostGolgi ctrl 97, CYP2C9 inh 82
COC(=O)C1=CN(CC2CCCO2)C=C(C(=O)OC)C1c1ccsc1 (stereo unspecified)	CYP2C9 inh 52
CCn1ncc(/C=N\NC(=O)c2csc3ccccc23)c1C	none
COC(=O)c1ccc(COc2nc(C)cc(C)c2C#N)o1	CYP2C19 inhib 70
COc1ccccc1CC(=O)N1CCCc2ccccc21	CYP2C19 inhib 67, CYP2C9 act 2.6
O=C(NCc1cccs1)C1CCC(CNS(=O)(=O)c2ccc(Br)s2)CC1 (stereo unspecified)	none
Cc1ccc2[nH]c(=O)c(CN(Cc3ccc4c(c3)OCO4)Cc3nnnn3C3CCCC3)cc2c1	CYP2C9 inh 61
CCS(=O)(=O)C(=C(Nc1ccc(OC)cc1)Nc1ccc(OC)cc1)S(=O)(=O)CC	none
O=C(c1cc(-c2ccc(Cl)cc2Cl)on1)N1CCOCC1	none
Cc1ccc(OCC(=O)NN=C2c3ccccc3-c3ccccc32)cc1	none
CC(=O)c1c(C)n(-c2ccccc2)c2ccc(OCC(O)CN3CCOCC3)cc12 (stereo unspecified)	CYP2C19 inhib 77.4, CYP2C9 inh 67.8
Clc1ccc(-c2nn3c(-c4cccc(Cl)c4)nnc3s2)cc1	CYP2C19 inhib 60 (no result: PostGolgi yeast, PostGolgi ctrl)
COC(=O)c1ccc(-c2sc3nc(N4CCOCC4)c4c(c3c2N)CCCC4)o1	CYP2C19 inhib 57, CYP2C9 inh 55
Cn1c(COc2ccccc2)nnc1SCC(=O)c1cccc([N+](=O)[O-])c1	none
Cc1cccc(OCC(O)Cn2c(NCc3cccnc3)nc3c2c(=O)[nH]c(=O)n3C)c1 (stereo unspecified)	none
CSc1nc(-c2ccccc2)nn1C(=O)c1ccc(Cl)cc1	none
Cc1nccn1CCC(=O)O	none
O=C(Oc1ccc(C(=S)N2CCOCC2)cc1Br)c1cc(Cl)ccc1Cl	CYP2C9 act 2.4
CCOC(=O)C1(O)CSc2nc3sc(C(=O)O)c(C)c3c(=O)n21 (stereo unspecified)	none
COc1ccc(N2CCN(C(=O)CSc3nnc4c(C)cc5ccc(C)c(C)c5n34)CC2)cc1	none
O=C(COC(=O)CCCN1C(=O)c2ccccc2C1=O)Nc1ncc(Cl)cc1Cl	CYP2C19 inhib 54.0, CYP2C9 inh 57.1
Cc1[nH]c(=S)n(CC2CCCO2)c1C (stereo unspecified)	none (no result: CYP2C19 inhib, CYP2C9 inh, CYP2C19 act, CYP2C9 act)
CCOC(=O)C(C)Sc1nnc(Cn2c(=O)sc3ccccc32)n1-c1ccccc1 (stereo unspecified)	CYP2C19 inhib 69.4, CYP2C9 inh 80.3
O=S(=O)(c1ccc(Oc2ccccc2)cc1)N1CCOCC1	CYP2C9 inh 56.8
COc1ccc(N(CC(=O)NC2CCCCC2)S(=O)(=O)c2cccnc2)cc1	CYP2C19 inhib 53.2, CYP2C9 inh 64.9
O=C(Cc1cc(=O)[nH]c(=O)[nH]1)NCCN1CCOCC1	none (no result: CYP2C19 inhib, CYP2C9 inh, CYP2C19 act, CYP2C9 act)
CCOC(=O)N1CCN(c2c(NCc3ccc(N(C)C)cc3)c(=O)c2=O)CC1	none
O=C1Nc2ccccc2N=C(c2ccccc2)C1N1CCOCC1 (stereo unspecified)	CYP2C19 inhib 54.3, CYP2C9 inh 58.9
O=C(CCc1nc2ccccc2c(=O)[nH]1)NCc1cccc(Cl)c1	none
Clc1ncn(C23CC4CC(CC(C4)C2)C3)n1	none
CCOC(=O)CC(=O)CSc1nc2ccccc2c(=O)n1-c1ccc(C(=O)NCCOC)cc1	CYP2C19 inhib 74, CYP2C9 inh 78
CCOC(=O)c1sc2cccc(F)c2c1N	none
